From article PMC5540273 (PLoS ONE, 2017)

Legend:
Settings in all cases: concentration: 1 μM, replicates: in singlicate; n = 1
[1] = system: T1, PCTK2
T1 construct: gene CDK17

[2] = system: T2, PCTK3
T2 construct: gene CDK18

[3] = system: PDGFRA
[4] = system: PDGFRB
[5] = system: PDPK1
[6] = system: PFTAIRE2
[7] = system: T3, PFTK1
T3 construct: gene CDK14

[8] = system: PHKG1
[9] = system: PHKG2
[10] = system: PIK3C2B
[11] = system: PIK3C2G
[12] = system: PIK3CA
[13] = system: PIK3CB
[14] = system: PIK3CD
[15] = system: PIK3CG
[16] = system: T4, PIK4CB
T4 construct: gene PI4KB

[17] = system: PIKFYVE
[18] = system: PIM1
[19] = system: PIM2
[20] = system: PIM3
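Note: KINOMEscan kinase panel screen.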

SMILES | %Inh [1] [%] | %Inh [2] [%] | %Inh [3] [%] | %Inh [4] [%] | %Inh [5] [%] | %Inh [6] [%] | %Inh [7] [%] | %Inh [8] [%] | %Inh [9] [%] | %Inh [10] [%] | %Inh [11] [%] | %Inh [12] [%] | %Inh [13] [%] | %Inh [14] [%] | %Inh [15] [%] | %Inh [16] [%] | %Inh [17] [%] | %Inh [18] [%] | %Inh [19] [%] | %Inh [20] [%]
Cc1ccc(O)cc1Nc1ccnc2cc(-c3ccc(CN4CCCCC4)o3)ccc12 [GW557777] | 0 | 8 | 95.3 | 99.7 | 0 | 0 | 15 | 9 | 7 | 0 | 16 | 0 | 0 | 0 | 0 | 0 | 0 | 0 | 2 | 7
O=C1NC(=O)C(c2ccccc2Cl)=C1Nc1cccc(Cl)c1 [SB-342409] | 0 | 31 | 0 | 13 | 13 | 21 | 13 | 0 | 0 | 0 | 0 | 0 | 0 | 0 | 0 | 0 | 0 | 0 | 0 | 0
Cc1ccc(O)cc1Nc1ccnc2ccc(C(C)(C)C)cc12 [GW856805] | 14 | 5 | 64 | 62 | 52 | 12 | 21 | 24 | 0 | 23 | 39 | 13 | 40 | 56 | 22 | 47 | 18 | 37 | 5 | 18
Cc1cccc(Nc2nc(NCCN)ncc2C(N)=O)c1 [GSK1292139] | 0 | 0 | 51 | 89 | 0 | 16 | 0 | 42 | 63 | 0 | 0 | 0 | 0 | 2 | 2 | 22 | 0 | 28 | 35 | 58
COc1cccc(C2=C(Nc3cccc(O)c3)C(=O)NC2=O)c1 [SB-390771] | 0 | 6 | 0 | 20 | 0 | 14 | 22 | 0 | 0 | 0 | 0 | 0 | 0 | 0 | 0 | 10 | 0 | 26 | 0 | 0
CN1CCN(Cc2ccc(NC(=O)Nc3ccc(N(C)c4ccnc(Nc5ccc(CS(C)(=O)=O)cc5)n4)cc3)cc2)CC1.Cl [GW827654] | 43 | 0 | 99.9 | 99.9 | 10 | 22 | 0 | 19 | 0 | 0 | 6 | 0 | 16 | 0 | 26 | 30 | 7 | 0 | 0 | 45
COc1cccc(NC(=O)NCCNc2ccnc(Nc3ccc(F)cc3)n2)c1 [GSK1379879] | 0 | 0 | 0 | 53 | 0 | 6 | 18 | 0 | 0 | 0 | 10 | 0 | 0 | 0 | 0 | 0 | 8 | 13 | 0 | 0
Cc1ccc(Nc2ccnc(Nc3ccc(C)c(F)c3)n2)cc1O.Cl [GW582868] | 0 | 20 | 3 | 96.9 | 0 | 0 | 1 | 0 | 0 | 0 | 0 | 0 | 0 | 11 | 0 | 8 | 24 | 52 | 0 | 0
COc1ccc(C2=C(Nc3cccc(O)c3)C(=O)NC2=O)cc1 [SB-390766] | 0 | 16 | 0 | 26 | 0 | 4 | 13 | 0 | 21 | 0 | 0 | 0 | 0 | 2 | 0 | 9 | 0 | 9 | 0 | 0
Cc1ccc(C)c(NC(=O)Nc2ccc(C)c(-c3ccc(C(=O)Nc4ccncc4)cc3)c2)c1 [GSK1398473] | 0 | 23 | 80 | 100 | 2 | 12 | 14 | 0 | 0 | 0 | 0 | 0 | 0 | 0 | 0 | 8 | 0 | 16 | 0 | 1
